The whole screen tested about 5,500 compounds, of which about 2,000 (36%) were called active. About 18% were inconclusive and are not listed. No stated cut-off is given here; in the data, active means normalized growth mostly below about 0.91 (no sharp cut-off); inconclusive means no clear call, values can overlap the other calls; inactive means mostly above about 0.92. The list shows a part of the results.
Experiment: chemical genetic growth profiling, strain panel (AID 1159580);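 further: tested at 20 µM; growth read once vehicle control cultures reached saturation at 30 °C; 1 = growth at the plate median or of vehicle wells; lower values mean less growth of the strain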
Conditions: growth OD

Measured: normalized growth

CC[C@@]1(O)C(=O)OCc2c1cc1n(c2=O)Cc2cc3ccccc3nc2-1
active: S. cerevisiae deletion strains, locus YJR066W, strain TOR1, active compounds read low 0.665 | S. cerevisiae deletion strains, locus YKL085W, strain MDH1 (second series), active compounds read low 0.796 | S. cerevisiae deletion strains, locus YKL085W, strain MDH1, active compounds read low 0.796 | S. cerevisiae deletion strains, locus YKR001C, strain vps1, active compounds read low 0.549 | S. cerevisiae deletion strains, locus YKR026C, strain gcn3, active compounds read low 0.919 | S. cerevisiae deletion strains, locus YKR091W, strain srl3, active compounds read low 0.914 | S. cerevisiae deletion strains, locus YLL001W, strain dnm1, active compounds read low 0.831 | S. cerevisiae deletion strains, locus YLL026W, active compounds read low 0.727 | S. cerevisiae deletion strains, locus YLL041C, strain sdh2, active compounds read low 0.924 | S. cerevisiae deletion strains, locus YLR027C, strain aat2, active compounds read low 0.653 | S. cerevisiae deletion strains, locus YLR058C, strain SHM2, active compounds read low 0.881 | S. cerevisiae deletion strains, locus YLR102C, strain apc9, active compounds read low 0.913 | S. cerevisiae deletion strains, locus YLR113W, strain HOG1, active compounds read low 0.711 | S. cerevisiae deletion strains, locus YLR221C, strain rsa3, active compounds read low 0.693 | S. cerevisiae deletion strains, locus YLR258W, strain gsy2, active compounds read low 0.78 | S. cerevisiae deletion strains, locus YLR262C, strain YPT6 (second series), active compounds read low 0.484 | S. cerevisiae deletion strains, locus YLR268W, strain sec22, active compounds read low 0.63 | S. cerevisiae deletion strains, locus YLR320W, strain mms22, active compounds read low 0.108 | S. cerevisiae deletion strains, locus YLR330W, strain CHS5, active compounds read low 0.893 | S. cerevisiae deletion strains, locus YLR342W, strain FKS1 (second series), active compounds read low 0.732 | S. cerevisiae deletion strains, locus YLR342W, strain FKS1, active compounds read low 0.647 | S. cerevisiae deletion strains, locus YLR370C, strain arc18, active compounds read low 0.832 | S. cerevisiae deletion strains, locus YML032C, strain rad52, active compounds read low 0.0917 | S. cerevisiae deletion strains, locus YML120C, strain ndi1, active compounds read low 0.868 | S. cerevisiae deletion strains, locus YML124C, strain tub3, active compounds read low 0.903 | S. cerevisiae deletion strains, locus YMR058W, strain fet3, active compounds read low 0.705 | S. cerevisiae deletion strains, locus YMR078C, strain ctf18, active compounds read low 0.111 | S. cerevisiae deletion strains, locus YMR125W, strain sto1, active compounds read low 0.856 | S. cerevisiae deletion strains, locus YMR129W, active compounds read low 0.893 | S. cerevisiae deletion strains, locus YMR205C, strain PFK2, active compounds read low 0.798 | S. cerevisiae deletion strains, locus YMR223W, strain ubp8, active compounds read low 0.671 | S. cerevisiae deletion strains, locus YMR231W, strain pep5, active compounds read low 0.268 | S. cerevisiae deletion strains, locus YMR263W, strain SAP30, active compounds read low 0.847 | S. cerevisiae deletion strains, locus YMR307W, strain GAS1, active compounds read low 0.461 | S. cerevisiae deletion strains, locus YNL067W, strain RPL9B, active compounds read low 0.781 | S. cerevisiae deletion strains, locus YNL071W, strain lat1, active compounds read low 0.744 | S. cerevisiae deletion strains, locus YNL183C, strain NPR1, active compounds read low 0.643 | S. cerevisiae deletion strains, locus YNL209W, strain ssb2, active compounds read low 0.87 | S. cerevisiae deletion strains, locus YNL233W, strain BNI4, active compounds read low 0.804 | S. cerevisiae deletion strains, locus YNL248C, strain rpa49, active compounds read low 0.679 | S. cerevisiae deletion strains, locus YNL250W, strain rad50, active compounds read low 0.152 | S. cerevisiae deletion strains, locus YNL271C, strain bni1, active compounds read low 0.814 | S. cerevisiae deletion strains, locus YNL298W, strain CLA4, active compounds read low 0.74 | S. cerevisiae deletion strains, locus YNL307C, strain MCK1, active compounds read low 0.505 | S. cerevisiae deletion strains, locus YNL322C, strain KRE1 (second series), active compounds read low 0.465 | S. cerevisiae deletion strains, locus YNR052C, strain pop2, active compounds read low 0.207 | S. cerevisiae deletion strains, locus YOL147C, strain pex11, active compounds read low 0.807 | S. cerevisiae deletion strains, locus YOR001W, strain rrp6, active compounds read low 0.847 | S. cerevisiae deletion strains, locus YOR069W, strain VPS5, active compounds read low 0.883 | S. cerevisiae deletion strains, locus YOR070C, strain gyp1, active compounds read low 0.739 | S. cerevisiae deletion strains, locus YOR080W, strain dia2, active compounds read low 0.543 | S. cerevisiae deletion strains, locus YOR083W, strain WHI5, active compounds read low 0.814 | S. cerevisiae deletion strains, locus YOR106W, strain vam3, active compounds read low 0.366 | S. cerevisiae deletion strains, locus YOR136W, strain idh2, active compounds read low 0.915 | S. cerevisiae deletion strains, locus YOR144C, strain elg1, active compounds read low 0.542 | S. cerevisiae deletion strains, locus YOR184W, strain ser1, active compounds read low 0.67 | S. cerevisiae deletion strains, locus YOR231W, strain MKK1, active compounds read low 0.78 | S. cerevisiae deletion strains, locus YOR265W, strain rbl2, active compounds read low 0.796 | S. cerevisiae deletion strains, locus YOR270C, strain vph1, active compounds read low 0.576 | S. cerevisiae deletion strains, locus YOR290C, strain snf2, active compounds read low 0.746 | S. cerevisiae deletion strains, locus YPL051W, strain arl3, active compounds read low 0.828 | S. cerevisiae deletion strains, locus YPL078C, strain atp4, active compounds read low 0.868 | S. cerevisiae deletion strains, locus YPL240C, strain hsp82, active compounds read low 0.857 | S. cerevisiae deletion strains, locus YPL256C, strain CLN2, active compounds read low 0.784 | S. cerevisiae deletion strains, locus YPR119W, strain clb2, active compounds read low 0.893 | S. cerevisiae deletion strains, locus YPR141C, strain kar3, active compounds read low 0.836 | S. cerevisiae deletion strains, locus YPR163C, strain tif3, active compounds read low 0.276 | S. cerevisiae deletion strains, locus YPR167C, strain met16, active compounds read low 0.795 | S. cerevisiae deletion strains, strain wtn01, active compounds read low 0.739 | S. cerevisiae strains, strain wild type, active compounds read low 0.892
inactive: S. cerevisiae deletion strains, locus YJR075W, strain HOC1, active compounds read low 0.88 | S. cerevisiae deletion strains, locus YKL009W, strain mrt4, active compounds read low 0.936 | S. cerevisiae deletion strains, locus YKL068W, active compounds read low 0.951 | S. cerevisiae deletion strains, locus YKL160W, strain elf1, active compounds read low 0.965 | S. cerevisiae deletion strains, locus YKL190W, strain CNB1, active compounds read low 0.948 | S. cerevisiae deletion strains, locus YLR039C, strain RIC1, active compounds read low 0.692 | S. cerevisiae deletion strains, locus YLR262C, strain YPT6, active compounds read low 0.662 | S. cerevisiae deletion strains, locus YLR357W, strain rsc2, active compounds read low 1 | S. cerevisiae deletion strains, locus YLR371W, strain rom2, active compounds read low 0.929 | S. cerevisiae deletion strains, locus YLR384C, strain iki3, active compounds read low 0.96 | S. cerevisiae deletion strains, locus YLR418C, strain cdc73, active compounds read low 0.857 | S. cerevisiae deletion strains, locus YML016C, strain PPZ1, active compounds read low 0.998 | S. cerevisiae deletion strains, locus YNL128W, strain TEP1, active compounds read low 0.937 | S. cerevisiae deletion strains, locus YNL153C, strain GIM3, active compounds read low 0.892 | S. cerevisiae deletion strains, locus YNR049C, strain mso1, active compounds read low 0.947 | S. cerevisiae deletion strains, locus YOL006C, strain TOP1, active compounds read low 0.971 | S. cerevisiae deletion strains, locus YOL012C, strain htz1 0.487 | S. cerevisiae deletion strains, locus YOR061W, strain CKA2, active compounds read low 0.912 | S. cerevisiae deletion strains, locus YOR316C, strain cot1, active compounds read low 0.942 | S. cerevisiae deletion strains, locus YPL106C, strain sse1, active compounds read low 0.879

From PubChem BioAssay AID1159580 (chemical genetic matrix, 2015)
